Assay [1] can be described thus: qHTS assay to identify small molecule agonists of the sonic hedgehog signaling (Shh) pathway (AID 1259368).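 Further: NIH/3T3-derived 3T3Gli1-Luc cells carrying a stable Gli1-driven firefly luciferase reporter; series mostly up to about 92 µM; nearly all actives have a fitted effect of over 15% in size.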 The method, boiled down:
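3T3Gli1-Luc (NIH/3T3 clone, stable Gli1-Luc); 4 hr pre-incubation, then cpd in DMSO 24 hr, 37 C/5% CO2; luciferase reagent 30 min RT; luminescence.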
(Quantitative high-throughput screening tests each substance at several concentrations.)

A short description of assay [2]: qHTS assay to identify small molecule antagonists of the sonic hedgehog signaling (Shh) pathway (AID 1259369). Further: nearly all actives have a fitted effect of over 45% in size. Further: potency means the concentration at half of the fitted maximal effect. A digest of the protocol:
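3T3Gli1-Luc, conditioned-medium-stimulated, 24hr cpd, 37C/5% CO2; Gli1-driven firefly Luc luminescence after 30min RT with luciferase reagent. Cells plated 4hr before cpd.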

The target of assay [3] is Estrogen receptor beta (Homo sapiens) (UniProt Q92731). Kind of assay: qHTS assay to identify small molecule agonists of the estrogen receptor beta (ER-beta) signaling pathway (AID 1259377; active means well fitted activation curve with a large enough effect in the signal ratio in the repeat runs, not every such curve was filed as active; the % refers to the signal ratio). The method, boiled down: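 HEK293T ER-beta-UAS-bla; 2% charcoal-stripped FBS; cells pre-incubated 6 hr, compound 16 hr, 37C/5% CO2; LiveBLAzer B/G FRET substrate 2 h RT; fluorescence intensity read.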
Sequence of Estrogen receptor beta (Homo sapiens) (Q92731 whole entry, looked up): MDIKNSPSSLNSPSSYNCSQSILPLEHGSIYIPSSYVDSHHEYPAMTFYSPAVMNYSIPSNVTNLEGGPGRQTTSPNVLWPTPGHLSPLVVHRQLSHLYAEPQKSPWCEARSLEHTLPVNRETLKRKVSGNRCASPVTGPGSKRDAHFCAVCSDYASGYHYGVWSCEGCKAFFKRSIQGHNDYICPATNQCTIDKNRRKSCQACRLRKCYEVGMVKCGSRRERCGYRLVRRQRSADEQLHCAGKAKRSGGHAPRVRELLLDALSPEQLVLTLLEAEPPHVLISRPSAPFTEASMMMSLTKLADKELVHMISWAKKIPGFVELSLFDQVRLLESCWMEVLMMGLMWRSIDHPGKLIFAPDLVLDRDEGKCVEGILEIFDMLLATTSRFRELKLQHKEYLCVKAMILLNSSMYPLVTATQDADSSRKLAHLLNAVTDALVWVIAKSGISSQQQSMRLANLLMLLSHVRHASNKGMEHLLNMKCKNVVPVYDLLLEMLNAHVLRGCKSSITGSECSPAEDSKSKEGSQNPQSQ

Assay [4] has the same target. In words: qHTS assay to identify small molecule antagonists of the estrogen receptor beta (ER-beta) signaling pathway (AID 1259378; active means well fitted inhibition curve with a large enough effect in the signal ratio in the repeat runs, not every such curve was filed as active; the % refers to the signal ratio; further: potency means the concentration at half of the fitted maximal effect). The method, boiled down:
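ER-beta-UAS-bla HEK293T (GripTite) cells in 2% charcoal-stripped FBS medium were preincubated 6 hr at 37C, dosed with compound, then stimulated with 1 nM E2 (final) for 16 hr; beta-lactamase reporter read by B/G FRET fluorescence after 2 hr substrate loading.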

Assay [5] can be described thus: qHTS assay to identify small molecule agonists of the androgen receptor (AR) signaling pathway in the presence of an antagonist - cell viability counter screen (AID 1259379; active means well fitted curve in the direction sought with a large enough effect in the repeat runs; an effect the other way counts as inactive or inconclusive; further: nearly all actives have a fitted effect of over 25% in size; further: potency means the concentration at half of the fitted maximal effect). A digest of the protocol:
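Cells: MDA-kb2 (MMTV-luc, AR and GR elements), 3,000/well, 5 hr settle. Added: nilutamide 3.0uM final, then compounds (15 conc.). Incubation: 16 hr, 37C, no CO2. Read-out: CellTiter-Fluor, 1 hr, fluorescence.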

Assay [6] in a line: qHTS assay to identify small molecule antagonists of the estrogen receptor beta (ER-beta) signaling pathway - cell viability counter screen (AID 1259382; active means well fitted curve in the direction sought with a large enough effect in the repeat runs; an effect the other way counts as inactive or inconclusive; further: nearly all actives have a fitted effect of over 55% in size; further: potency means the concentration at half of the fitted maximal effect). The method, boiled down:
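Cells: ER-beta-UAS-bla HEK293T, 2,000/well, 2% CS-FBS, 6 hr settle. Cpd + E2 (1nM final), 16 hr, 37C/5% CO2. Bla FRET substrate 2 hr RT, then CellTiter-Glo 30 min RT, luminescence.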

The target in assay [7] is Estrogen receptor (Homo sapiens) (UniProt P03372). In words: qHTS assay to identify small molecule agonists of the estrogen receptor alpha (ER-alpha) signaling pathway in the presence of an antagonist (AID 1259383). Further: top concentration of the series differs between compounds; nearly all actives have a fitted effect of over 15% in size. A digest of the protocol: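 VM7Luc4E2, endog. ER-alpha + 4×ERE-luc; charcoal-stripped FBS, phenol red-free, 5 d; 24hr plating; +10.0nM ICI-182,780 (final); cpds 15 conc, 22hr, 37C/5% CO2; ONE-Glo luminescence.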
Sequence of Estrogen receptor (Homo sapiens) (P03372 whole entry, looked up): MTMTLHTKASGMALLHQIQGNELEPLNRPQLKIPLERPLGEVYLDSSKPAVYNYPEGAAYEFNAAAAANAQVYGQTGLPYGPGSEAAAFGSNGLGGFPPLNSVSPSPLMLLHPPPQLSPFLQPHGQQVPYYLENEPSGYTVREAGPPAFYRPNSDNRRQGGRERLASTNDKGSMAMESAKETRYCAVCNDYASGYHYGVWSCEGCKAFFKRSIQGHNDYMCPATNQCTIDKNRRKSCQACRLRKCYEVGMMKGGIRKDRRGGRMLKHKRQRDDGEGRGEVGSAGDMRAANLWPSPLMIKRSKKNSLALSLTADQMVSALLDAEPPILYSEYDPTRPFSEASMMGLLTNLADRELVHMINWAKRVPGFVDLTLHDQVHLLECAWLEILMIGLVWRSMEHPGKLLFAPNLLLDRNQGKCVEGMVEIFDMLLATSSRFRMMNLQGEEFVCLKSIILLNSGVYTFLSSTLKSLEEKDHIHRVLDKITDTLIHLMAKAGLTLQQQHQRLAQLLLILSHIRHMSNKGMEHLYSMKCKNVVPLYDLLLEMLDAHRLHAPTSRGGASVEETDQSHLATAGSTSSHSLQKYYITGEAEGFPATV

Assay [8] is described as follows: qHTS assay to identify small molecule agonists or antagonists of the thyroid stimulating hormone receptor (TSHR) signaling pathway - wild type cell line counter screen (AID 1259384). A digest of the protocol:
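Wild-type HEK293 cells were plated 18 h at 37 C/5% CO2, pin-dosed with compound plus Ro20-1724 medium, held 30 min at room temperature, then given cAMP-d2 and anti-cAMP-cryptate; fluorescence was read after 1 h. Fifteen concentrations, triplicate.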

Assay [9] has as its target Thyrotropin receptor (Homo sapiens) (UniProt P16473). Kind of assay: qHTS assay to identify small molecule antagonists of the thyroid stimulating hormone receptor (TSHR) signaling pathway (AID 1259385). Further: nearly all actives have a fitted effect of over 20% in size. Further: potency means the concentration at half of the fitted maximal effect. A digest of the protocol: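 TSHR-HEK293 cells were plated and held 18 h at 37C/5% CO2, then given compound plus Ro20-1724 and stimulated with TSH at 1.5 ng/mL final. After 30 min at room temperature, cAMP was detected with cAMP-d2/anti-cAMP-cryptate (1 h) by fluorescence.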

A short description of assay [10]: qHTS assay to identify small molecule agonists of the estrogen receptor alpha (ER-alpha) signaling pathway in the presence of an antagonist - cell viability counter screen (AID 1259386; active means well fitted curve in the direction sought with a large enough effect in the repeat runs; an effect the other way counts as inactive or inconclusive;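 further: cells exposed to compounds for 22 h at 37 °C before the viability read; nearly all actives have a fitted effect of over 30% in size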; further: potency means the concentration at half of the fitted maximal effect). A digest of the protocol:
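VM7Luc4E2, stripped-serum pre-culture 5 d; 24hr plating; +ICI-182,780 10.0nM final; cpds 15 conc, 22hr, 37C/5% CO2; CellTiter-Fluor added at 21hr, fluorescence 1hr later.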

Assay [11] addresses Progesterone receptor (Homo sapiens) (UniProt P06401). In words: qHTS assay to identify small molecule agonists of the progesterone receptor (PR) signaling pathway (AID 1346784). Further: nearly all actives have a fitted effect of over 30% in size. Further: potency means the concentration at half of the fitted maximal effect. The method, boiled down:
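Beta-lactamase reporter read-out: after 16 hr compound treatment at 37C and a further 2 hr at room temperature with LiveBLAzer B/G FRET substrate, fluorescence was measured in PR-UAS-bla HEK 293T cells grown in 2% charcoal-stripped serum.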

Assay [12] has the same target. In words: qHTS assay to identify small molecule antagonists of the progesterone receptor (PR) signaling pathway (AID 1346795; active means well fitted inhibition curve with a large enough effect in the signal ratio in the repeat runs, not every such curve was filed as active; the % refers to the signal ratio; further: potency means the concentration at half of the fitted maximal effect). A digest of the protocol: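 Read-out is fluorescence from the LiveBLAzer B/G FRET substrate, cleaved by a UAS-controlled beta-lactamase in PR-UAS-bla HEK293T cells after 16 hr exposure to compound plus 1 nM promegestone (final), followed by 2 hr at room temperature.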

Assay [13] is described as follows: qHTS assay to identify small molecule antagonists of the progesterone receptor (PR) signaling pathway - cell viability counter screen (AID 1346798; active means well fitted curve in the direction sought with a large enough effect in the repeat runs; an effect the other way counts as inactive or inconclusive; further: nearly all actives have a fitted effect of over 50% in size; further: potency means the concentration at half of the fitted maximal effect). A digest of the protocol:
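HEK293T PR-UAS-bla, 2% charcoal-stripped FBS; 4 hr pre-plate; cpd + R5020, 16 h 37C; LiveBLAzer read first; then CellTiter-Glo 30 min RT, luminescence.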

A short description of assay [14]: qHTS assay to identify small molecule antagonists of the TGF-beta/Smad signaling pathway - cell viability counter screen (AID 1346824; active means well fitted curve in the direction sought with a large enough effect in the repeat runs; an effect the other way counts as inactive or inconclusive; further: nearly all actives have a fitted effect of over 50% in size). A digest of the protocol: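 SBE-bla HEK 293T cells were plated overnight at 37 C, then given compounds in DMSO plus TGF-beta1 (added as 0.25 ng/mL solution) for 5 hr. After the bla read, CellTiter-Glo was added to the same wells and luminescence read after 30 min at room temperature.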

The nature of assay [15]: qHTS assay to identify small molecule agonists of the TGF-beta/Smad signaling pathway - cell viability counter screen (AID 1346829; active means well fitted curve in the direction sought with a large enough effect in the repeat runs; an effect the other way counts as inactive or inconclusive; further: top concentration of the series differs between compounds; nearly all actives have a fitted effect of over 45% in size). A digest of the protocol: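 In parallel with the Smad reporter read, viability of HEK 293T cells stably carrying SBE-bla is quantified by ATP luminescence following 5 hr compound treatment.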
Assay [16] is described as follows: qHTS assay to identify small molecule agonists of the TGF-beta/Smad signaling pathway (AID 1346859; active means well fitted activation curve with a large enough effect in the signal ratio in the repeat runs, not every such curve was filed as active; the % refers to the signal ratio; further: series mostly up to about 77 µM). A digest of the protocol:
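SBE-bla HEK 293T, 4,000 cells/well, plated o/n; cpd in DMSO, 5 hr, 37 C/5% CO2; B/G FRET substrate 2 hr RT; ex 405, em 460/530 nm.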

For assay [17], the target named is Thyrotropin-releasing hormone receptor (Homo sapiens) (UniProt P34981). In words: qHTS assay to identify small molecule antagonists of the thyrotropin-releasing hormone receptor (TRHR) signaling pathway (AID 1346877; active means well fitted inhibition curve with a large enough effect in the repeat runs, not every such curve was filed as active; further: series mostly up to about 51 µM). The method, boiled down:
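Intracellular calcium fluorescence, read kinetically every second over 3 min, reports TRH-evoked signalling in HEK293 cells carrying TRHR. Test compounds were added 5 min ahead of a 1 nM TRH challenge.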

Assay [18] in a line: qHTS assay to identify small molecule agonists of the estrogen receptor beta (ER-beta) signaling pathway - cell viability counter screen (AID 1259380; active means well fitted curve in the direction sought with a large enough effect in the repeat runs; an effect the other way counts as inactive or inconclusive; further: nearly all actives have a fitted effect of over 30% in size; further: potency means the concentration at half of the fitted maximal effect). A digest of the protocol:
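HEK293T ER-beta-UAS-bla; 2% CS-FBS; 6 hr pre-plate, 16 hr cpd at 37C/5% CO2; LiveBLAzer read first, then CellTiter-Glo 30 min RT, luminescence.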

Assay [19] can be described thus: qHTS assay to identify small molecule agonists of the progesterone receptor (PR) signaling pathway - cell viability counter screen (AID 1346799). Further: nearly all actives have a fitted effect of over 45% in size. Further: potency means the concentration at half of the fitted maximal effect. A digest of the protocol: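 Luminescence from CellTiter-Glo, added after the beta-lactamase FRET read in the same wells, gave cytotoxicity in PR-UAS-bla HEK293T cells treated with compounds for 16 hr at 37C.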

A number with no mark means an inactive call. Results filed as inconclusive are left out. The source made the active and inactive calls. Unless noted, the call rests on the fitted dose curve.

Sequence of Progesterone receptor (Homo sapiens) (P06401 whole entry, looked up): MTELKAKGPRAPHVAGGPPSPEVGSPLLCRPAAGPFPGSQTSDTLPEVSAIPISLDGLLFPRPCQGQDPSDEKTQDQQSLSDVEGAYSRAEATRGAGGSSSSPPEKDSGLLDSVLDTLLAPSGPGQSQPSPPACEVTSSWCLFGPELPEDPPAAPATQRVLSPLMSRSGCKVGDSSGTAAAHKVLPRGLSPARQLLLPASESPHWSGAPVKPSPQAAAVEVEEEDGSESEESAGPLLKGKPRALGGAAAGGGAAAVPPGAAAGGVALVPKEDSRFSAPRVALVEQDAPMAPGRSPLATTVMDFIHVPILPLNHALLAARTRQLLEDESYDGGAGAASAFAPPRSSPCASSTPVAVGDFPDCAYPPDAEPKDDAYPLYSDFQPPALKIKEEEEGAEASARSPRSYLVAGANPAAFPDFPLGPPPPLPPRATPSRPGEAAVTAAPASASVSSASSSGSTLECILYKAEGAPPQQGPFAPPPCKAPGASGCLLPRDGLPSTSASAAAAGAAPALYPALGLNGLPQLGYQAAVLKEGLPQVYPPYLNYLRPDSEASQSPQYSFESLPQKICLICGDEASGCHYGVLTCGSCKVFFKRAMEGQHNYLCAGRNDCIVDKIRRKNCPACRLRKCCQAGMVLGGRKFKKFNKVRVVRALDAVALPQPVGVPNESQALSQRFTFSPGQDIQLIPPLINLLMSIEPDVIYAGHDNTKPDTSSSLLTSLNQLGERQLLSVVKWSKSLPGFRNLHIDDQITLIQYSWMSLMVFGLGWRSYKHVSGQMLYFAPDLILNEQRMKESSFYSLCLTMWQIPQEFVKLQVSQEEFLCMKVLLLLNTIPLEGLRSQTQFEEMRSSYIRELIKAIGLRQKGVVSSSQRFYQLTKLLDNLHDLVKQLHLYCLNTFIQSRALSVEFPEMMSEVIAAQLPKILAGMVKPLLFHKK
Sequence of Thyrotropin receptor (Homo sapiens) (P16473 whole entry, looked up): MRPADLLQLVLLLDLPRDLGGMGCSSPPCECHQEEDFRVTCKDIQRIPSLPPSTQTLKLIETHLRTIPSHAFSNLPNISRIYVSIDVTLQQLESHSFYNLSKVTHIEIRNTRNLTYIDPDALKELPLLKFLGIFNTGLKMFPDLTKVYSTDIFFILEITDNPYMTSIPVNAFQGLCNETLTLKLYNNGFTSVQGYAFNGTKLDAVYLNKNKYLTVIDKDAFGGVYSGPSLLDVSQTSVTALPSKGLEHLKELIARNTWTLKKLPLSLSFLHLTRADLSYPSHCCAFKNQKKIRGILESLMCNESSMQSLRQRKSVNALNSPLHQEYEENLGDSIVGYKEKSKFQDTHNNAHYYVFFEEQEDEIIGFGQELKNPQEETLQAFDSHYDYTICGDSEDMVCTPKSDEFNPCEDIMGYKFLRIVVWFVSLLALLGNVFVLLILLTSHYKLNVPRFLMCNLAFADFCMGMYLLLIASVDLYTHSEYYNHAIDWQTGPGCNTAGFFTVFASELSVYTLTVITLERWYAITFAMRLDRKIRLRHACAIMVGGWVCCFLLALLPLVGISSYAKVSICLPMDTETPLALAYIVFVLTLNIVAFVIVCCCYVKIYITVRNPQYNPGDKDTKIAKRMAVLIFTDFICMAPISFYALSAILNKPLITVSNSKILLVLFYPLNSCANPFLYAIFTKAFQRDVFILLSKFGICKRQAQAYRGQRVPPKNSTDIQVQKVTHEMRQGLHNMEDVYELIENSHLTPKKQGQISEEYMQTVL
Sequence of Thyrotropin-releasing hormone receptor (Homo sapiens) (P34981 whole entry, looked up): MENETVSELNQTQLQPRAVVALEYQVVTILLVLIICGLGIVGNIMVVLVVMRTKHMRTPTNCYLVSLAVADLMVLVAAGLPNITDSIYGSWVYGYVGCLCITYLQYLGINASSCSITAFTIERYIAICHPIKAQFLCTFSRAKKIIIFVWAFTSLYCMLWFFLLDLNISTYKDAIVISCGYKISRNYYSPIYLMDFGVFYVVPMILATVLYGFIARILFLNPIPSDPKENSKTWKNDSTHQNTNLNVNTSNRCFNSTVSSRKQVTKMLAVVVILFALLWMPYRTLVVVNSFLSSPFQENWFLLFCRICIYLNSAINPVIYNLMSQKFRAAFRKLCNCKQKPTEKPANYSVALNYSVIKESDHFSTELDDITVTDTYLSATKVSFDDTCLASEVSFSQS

As to `O=C(O)CNC(=O)c1ccccc1I`, the Potency result in assay [1], in [2], in assay [3], in assay [4], in assay [5] and in assay [6] was “inactive” in each case. Further, the Potency result in assay [7], in [8], in [9], in assay [10], in assay [11] and in [12] was “inactive” throughout. Moreover, the Potency result in [13], in assay [15] and in assay [16] was “inactive” throughout. For the same molecule, in [14], the molecule was called inactive.

`CO[C@@H]1[C@@H](OC)[C@H](C)[C@@](O)(CC(=O)O)O[C@H]1[C@H](C)[C@H]1O[C@@]2(CC[C@@](C)([C@H]3CC[C@@](C)([C@@H]4O[C@@H]([C@H]5O[C@](C)(O)[C@H](C)C[C@@H]5C)C[C@@H]4OC4C[C@H](OC)[C@@H](OC)[C@H](C)O4)O3)O2)C[C@H](O)[C@H]1C` (stereo partly specified): the Potency result in assay [1], in assay [3], in assay [7], in assay [8], in assay [15] and in [16] was “inactive” throughout. Also, the Potency is 0.211 µM (active) in assay [2]; 11.9 µM (active) in assay [4]; 1.68 µM (active) in [5]; 18.8 µM (active) in assay [9]; 2.37 µM (active) in [10]; 10.6 µM (active) in assay [12]. Also, the Potency in assay [13] is 18.8 µM (active). The molecule was classed as inactive in assay [14] and in assay [17].

Consider `O[C@@H](CNC[C@H](O)[C@H]1CCc2cc(F)ccc2O1)[C@@H]1CCc2cc(F)ccc2O1`, for which the Potency entry in [1], in assay [3], in assay [7], in assay [8], in assay [9] and in [10] was “inactive” throughout. For the same molecule, the Potency result in assay [15] and in assay [16] was “inactive” each time. The Potency in assay [2] was 13.3 µM (active); in [4], 8.41 µM (active); in [18] it was 11.9 µM (active); in assay [6] it was 21.1 µM (active); in assay [12], 26.6 µM (active); in assay [13] it was 29.8 µM (active). Besides, the Potency in assay [19] was 29.8 µM (active). Besides, the outcome in [14] was inactive.

Consider `CCN(CC)C(=O)N1CCN(C)CC1`, for which the Potency result in assay [1], in assay [2], in assay [3], in assay [4], in assay [5] and in assay [18] was “inactive” in each case. Further, the Potency entry in [8], in assay [9], in assay [10], in assay [11], in assay [12] and in [13] was “inactive” in each case. The Potency entry in assay [19] and in assay [16] was “inactive” throughout. For the same molecule, the molecule was classed as inactive in assay [14].

On to `O=C(Nc1ccc(C(=O)O)c(O)c1)c1ccccc1`, for which the Potency entry in assay [1], in [2], in assay [3], in assay [4], in assay [5] and in [6] was “inactive” each time. In addition, the Potency entry in assay [7], in assay [8], in assay [9], in assay [10], in assay [11] and in [12] was “inactive” in each case. Further, the Potency result in assay [13], in [19], in assay [15] and in assay [16] was “inactive” in each case. In addition, the call in assay [17] was inactive.

Regarding `C=C(C)c1ccccc1`, the Potency entry in assay [1], in [2], in [3], in assay [4], in assay [18] and in assay [6] was “inactive” throughout. Further, the Potency entry in assay [8], in assay [10], in assay [12], in assay [13], in assay [15] and in [16] was “inactive” each time. Further, the Potency in assay [11] is 15.4 µM (active). In addition, the molecule was classed as inactive in assay [14] and in assay [17].

Regarding `CC[C@@H](CO)NCCN[C@@H](CC)CO`, the Potency result in assay [1], in [2], in assay [3], in assay [4], in [5] and in assay [6] was “inactive” throughout. For the same molecule, the Potency result in assay [8], in assay [9], in assay [10], in assay [11], in assay [12] and in assay [13] was “inactive” throughout. Moreover, the Potency result in assay [19], in assay [15] and in [16] was “inactive” throughout. In addition, the molecule was called inactive in assay [14].

With `SCCc1cnccn1`, the Potency result in [1], in assay [2], in assay [3], in assay [4], in assay [5] and in [6] was “inactive” throughout. In addition, the Potency result in assay [7], in assay [8], in assay [9], in [10], in assay [11] and in assay [16] was “inactive” each time. Besides, the values for the Potency in [12] and in assay [13] were 43.3 µM (active) and 30.6 µM (active), respectively. Besides, the outcome in assay [14] and in assay [17] was inactive.
